From PubChem BioAssay (NCATS)
Several values for one entry are separate records, joined by “and”; a condition that tells them apart may be missing. Identical values can stand only once. Inconclusive results are not listed. Values without a mark were called inactive. Activity calls are given as the source filed them. Calls follow the shape of the dose curve; as a rule, active = well fitted activation curve with a large enough effect; inconclusive = small, poorly fitted or top-dose-only effect; inactive = no such curve, though single readings can be large or run the other way. Peptide text beside a SMILES is read from it. * marks the point of attachment. Cbz = O=C(OCc1ccccc1)*; CH2F = FC*

target: Cellular tumor antigen p53 (Homo sapiens) (UniProt P04637); experiment: Primary qHTS for small molecule compounds that upregulate eGFP-tagged delta133p53alpha (in N-terminal) cells. (AID 2060322); details: NCI-H358 eGFP-delta133p53alpha fluorescence, 24 h; activation: stronger effect = higher value; also: nearly all actives have a fitted effect of over 75% in size;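 as to activation: series mostly up to about 56 µM; 0% = DMSO vehicle and 100% = reference activator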
Sequence (P04637 whole entry, looked up): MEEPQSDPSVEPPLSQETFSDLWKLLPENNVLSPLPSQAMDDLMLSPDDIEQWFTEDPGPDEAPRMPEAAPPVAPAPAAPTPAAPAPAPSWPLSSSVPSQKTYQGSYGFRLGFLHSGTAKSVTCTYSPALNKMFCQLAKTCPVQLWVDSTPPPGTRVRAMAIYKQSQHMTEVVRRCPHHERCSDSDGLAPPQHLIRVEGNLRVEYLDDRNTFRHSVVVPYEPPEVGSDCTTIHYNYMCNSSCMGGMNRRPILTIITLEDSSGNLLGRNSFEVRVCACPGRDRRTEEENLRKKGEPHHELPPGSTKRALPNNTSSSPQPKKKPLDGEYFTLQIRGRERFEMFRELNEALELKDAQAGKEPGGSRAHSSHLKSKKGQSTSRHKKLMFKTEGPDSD
How it was run: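 NCI-H358 cells pre-induced 24 h with 10 ng/ml doxycycline for eGFP-delta133p53alpha, plated dox-free and exposed 24 h at 37C to titrated compounds. Fixed, Hoechst-stained; gated GFP peak intensity by laser scanning cytometry, normalized to DMSO (0%) and 57.5 uM 5-azacytidine (100%).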
Potency is read from the fitted curve at half-maximal effect.

| Compound | activation | Potency |
| --- | --- | --- |
| C=C1CC2C(C)(CCC(=O)O)C(C(C)(C)O)CCC2(C)C2(C(=O)OC)C(=O)C(C)(O)C(=O)C12C (stereo not given) | -21.4% |  |
| C=C1CC[C@@H]2[C@](C)(CO)[C@H](O)CC[C@@]2(C)[C@@H]1C/C=C1/C(=O)OCC1OC(=O)/C(=C/CO)C(O)C[C@@H]1C(=C)CC[C@@H]2[C@](C)(CO)[C@H](O)CC[C@]21C (stereo not given in full) | 13% |  |
| CCN(CC)CCCCCCNc1cc(OC)cc2c(C)ccnc12 | -2.86% |  |
| CC1(C)C[C@H]2C3=CCC4[C@@]5(C)CC[C@H](O[C@H]6O[C@H](C(=O)O)[C@@H](O)[C@H](O)[C@H]6O[C@H]6O[C@H](CO)[C@@H](O)[C@H](O)[C@H]6O[C@@H]6O[C@H](CO)[C@@H](O)[C@H](O)[C@H]6O)[C@](C)(CO)C5CC[C@@]4(C)[C@]3(C)CC[C@@]2(C)[C@H](O[C@@H]2OC[C@H](O)[C@H](OC3O[C@H](CO)[C@@H](O)[C@H](O)[C@H]3O)[C@H]2O)[C@@H]1O (stereo not given in full) | -19.8% |  |
| CC1(C)CC[C@]2(C(=O)O[C@@H]3O[C@H](CO)[C@@H](O)[C@H](O)[C@H]3O)CC[C@]3(C)C(=CCC4[C@@]5(C)CC[C@H](O[C@H]6O[C@H](CO)[C@@H](O)[C@H](O[C@@H]7O[C@H](CO)[C@@H](O)[C@H](O)[C@H]7O)[C@H]6O)C(C)(C)C5CC[C@]43C)[C@@H]2C1 (stereo not given in full) | 15.3% |  |
| C=C1C(O)C[C@@H]2C(C(=O)O)=CO[C@@H](O[C@@H]3O[C@H](CO)[C@@H](O)[C@H](O)[C@H]3OC(=O)c3ccc(O)cc3)[C@H]12 (stereo not given in full) | 9.82% |  |
| C/C1=C\CCC2=C[C@@H](OC2=O)c2c(C)coc2C1 | 13.4% |  |
| C=CC1C(O[C@@H]2O[C@H](CO)[C@@H](O)[C@H](O)[C@H]2O)OC=C(C(=O)OC)C1Cc1nccc2c1[nH]c1ccccc12 (stereo not given in full) | 19.6% |  |
| N#C[C@@H]1CCCN1C(=O)CNC12CC3CC(CC(O)(C3)C1)C2 | 15% |  |
| Cc1occc(=O)c1O[C@@H]1O[C@H](CO)[C@@H](O)[C@H](O)[C@H]1O | 11.6% |  |
| CC(=O)O[C@@H]1[C@H](O[C@@H]2O[C@@H](CO)[C@H](O)[C@H]2O)[C@@H](O[C@@H]2O[C@@H](C)[C@H](O[C@@H]3OC[C@@H](O)[C@H](O)[C@H]3O)[C@@H](O)[C@H]2O)[C@H](OC(=O)[C@]23CCC(C)(C)C[C@H]2C2=CCC4[C@@]5(C)CC[C@H](O[C@@H]6O[C@H](C(=O)O)[C@@H](O)[C@H](O)[C@H]6O[C@@H]6O[C@H](CO)[C@H](O)[C@H](O)[C@H]6O)[C@@](C)(C=O)C5CC[C@@]4(C)[C@]2(C)C[C@H]3O)O[C@@H]1C (stereo not given in full) | 0.893% |  |
| CC1=CC(=O)C(=C(C)C)CC2C1CCC2(C)O (stereo not given) | -7.14% |  |
| COc1cc2oc(-c3ccc(O)cc3O)cc2c(OC)c1CC=C(C)C | 9.82% |  |
| OC[C@H]1O[C@@H](Oc2ccc3c(c2)OC[C@H]2c4cc5c(cc4O[C@@H]32)OCO5)[C@H](O)[C@@H](O)[C@@H]1O | -13.7% |  |
| COC1=CC(=O)O/C1=C(/OC)[C@@H]1O[C@H]1c1ccccc1 | -3.05% |  |
| C/C1=C\C[C@]2(C)C(=O)C(O)=C([C@H](C)CO)[C@H]2C/C=C(\C)[C@@H](O)CC/C(C)=C/CC1 | -6.11% |  |
| C=C1C(=O)O[C@@H]2C[C@@H](C)[C@]34C[C@]5(C(=O)O[C@H]6CC(C)=C([C@H](C)CCCO)[C@H](OC(=O)C(C)CC)[C@H]65)[C@@H](C(C)=C3C[C@@H]12)[C@H]4OC(C)=O (stereo not given in full) |  | 6.3 µM (active) |
| CC1OC(O[C@H]2CC[C@@]3(C)C(CC[C@]4(C)C3CC=C3C5CC(C)(C)CC[C@]5(C(=O)OC5OC(CO)C(OC6OCC(OC7OCC(O)C(O)C7O)C(O)C6O)C(O)C5O)CC[C@]34C)C2(C)C)C(O)C(O)C1OC1OC(CO)C(O)C(OC2OC(CO)C(O)C(O)C2O)C1O (stereo not given in full) | 9.16% |  |
| COC(=O)[C@H](Cc1cccc(C(=N)N)c1)[C@@H](C)NC(=O)c1ccc(-c2cc[n+]([O-])cc2)cc1 | 8.93% |  |
| C=C1[C@@H]2CC[C@@]3(C)[C@H](c4ccoc4)OC(=O)C[C@]13O[C@H]1CC(=O)C(C)(C)[C@H](C(O)C(=O)OC)[C@]12C (stereo not given in full) | 8.04% |  |

| Compound | activation | Potency |
| --- | --- | --- |
| O=C(O)c1ccc(OC2OC(CO)C(O)C(O)C2O)cc1 (stereo not given) | -11.6% |  |
| CC1OC(OC2C(C)OC(OC3C(O)C(CO)OC(O[C@H]4CC[C@@]5(C)C(CC[C@]6(C)C5CC=C5C7[C@@H](C)[C@H](C)CC[C@]7(C(=O)O)CC[C@]56C(=O)O)C4(C)C)C3O)C(O)C2O)C(O)C(O)C1O (stereo not given in full) | 3.82% |  |
| O=[N+]([O-])c1ccc(Oc2ccc3c(c2)CCC(c2ccccc2)O3)nc1 (stereo not given) | 2.33% |  |
| CC(C)(C)NCCCNC(=O)c1cccc(Br)c1 | -8.59% |  |
| CC(=O)CCC1=C(C)C(O[C@@H]2O[C@H](CO)[C@@H](O)[C@H](O)[C@H]2O)C(O)CC1(C)C (stereo not given in full) | -3.82% |  |
| COc1cc(NS(=O)(=O)c2ccc(N)cc2)nc(C)n1 | -15.9% |  |
| COC(=O)[C@H](OC(C)=O)[C@H]1C(C)(C)C(=O)[C@H]2CC3=C4CC(=O)O[C@@H](c5ccoc5)[C@]4(C)CCC3[C@@]1(C)C2=O (stereo not given in full) | 2.68% |  |
| C1=Cc2ccccc2C(=C2CCN(CCCCc3nn[nH]n3)CC2)c2ccccc21 | -3% |  |
| CCC(C)C(=O)O[C@H]1[C@@H](OC(=O)c2ccoc2)C[C@](C)(O)[C@]23OC(C)(C)[C@H](C[C@H](OC(=O)c4ccoc4)[C@]12COC(C)=O)[C@H]3OC(C)=O (stereo not given in full) | 17.6% |  |
| CC1CCC2C(C)(C)[C@@H](O)CC[C@]2(C)C12Cc1c(O)cc3c(c1O2)CN(C(CCC(=O)O)C(=O)O)C3=O (stereo not given in full) | 23.2% |  |
| CC1CCC2(NC1)OC1C(=O)C3C4CCC5CC(O[C@@H]6O[C@H](CO)[C@@H](O)[C@H](O)[C@H]6O[C@@H]6O[C@@H](C)[C@H](O)[C@@H](O)[C@H]6O)CCC5(C)C4CCC3(C)C1C2C (stereo not given in full) | 10.7% |  |
| COC(=O)C1=COC(OC2OC(CO)C(O)C(O)C2O)C2C1C=CC2(O)CO (stereo not given) | -3.57% |  |
| CC1=CC(=O)CC(C)(C)C1CCC(C)O[C@@H]1O[C@H](CO[C@@H]2OC[C@@H](O)[C@H](O)[C@H]2O)[C@@H](O)[C@H](O)[C@H]1O (stereo not given in full) | -10.7% |  |
| CN(C)CCCn1cc(C2=C(c3c[nH]c4ccccc34)C(=O)NC2=O)c2ccccc21 |  | 30.1 µM (active) |
| OCC1OC(Oc2cc(O)cc(/C=C/c3ccc(O)cc3)c2)C(O)C(O)C1O (stereo not given) | -15.3% |  |
| CC1CCCC(O)CCC/C=C/c2cc(OS(=O)(=O)O)cc(O)c2C(=O)O1 (stereo not given) | -19.8% |  |
| COC(=O)CC[C@H](NC(=O)[C@H](CC(C)C)NC(=O)OCc1ccccc1)C(=O)N[C@@H](Cc1cnc[nH]1)C(=O)N[C@@H](CC(=O)OC)C(=O)CF (Cbz-LE(OMe)HD(OMe)-CH2F) | 23.7% |  |
| CC1(C)O[C@H]2CC(=O)OC[C@]23[C@H]2CC[C@@]4(C)[C@H](c5ccoc5)OC(=O)[C@H]5O[C@]54[C@]2(C)C(=O)C[C@@H]13 | -25.4% and 64.1% and 3.82% |  |
| Nc1c(NC/C=C\COc2cc(CN3CCCCC3)ccn2)c(=O)c1=O | -10.3% |  |
| CC(C)CC(=O)OC[C@@]1(O)C[C@@]23CC[C@H]4[C@@](C)(CCC[C@@]4(C)C(=O)O)[C@@H]2CC[C@@H]1C3 | -13% |  |
